This is a sample that favours compounds with a hit; in the whole collection about 4.8% have one here.
ATXN2 expr inh = inhibitors of ATXN2 expression; Potency, µM (highest dose often 57 µM), actives largely listed as inhibitors; 0.72% of 360,000 active; HEK-293 ATXN2-luciferase reporter, luminescence, 24 h; also: nearly all actives have a fitted effect of over 55% in size
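qHTS (up to 57 uM final) was run with 24 h compound exposure of reporter cells at 37 °C. Each well was multiplexed: SteadyGlo luminescence measured ATXN2-luciferase expression after a fluorogenic Gly-Phe-AFC viability readout (25 uM final).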
USP1 inh = blocks the human USP1/UAF1 deubiquitinase complex; O94782; AID 743255; Potency, µM (series often up to 57.1 µM), most hits filed as inhibitors; 0.23% of 390,000 active; recombinant USP1/UAF1, Ub-Rhodamine cleavage fluorescence; also: nearly all actives have a fitted effect of over 60% in size
Target sequence (O94782 whole entry, looked up): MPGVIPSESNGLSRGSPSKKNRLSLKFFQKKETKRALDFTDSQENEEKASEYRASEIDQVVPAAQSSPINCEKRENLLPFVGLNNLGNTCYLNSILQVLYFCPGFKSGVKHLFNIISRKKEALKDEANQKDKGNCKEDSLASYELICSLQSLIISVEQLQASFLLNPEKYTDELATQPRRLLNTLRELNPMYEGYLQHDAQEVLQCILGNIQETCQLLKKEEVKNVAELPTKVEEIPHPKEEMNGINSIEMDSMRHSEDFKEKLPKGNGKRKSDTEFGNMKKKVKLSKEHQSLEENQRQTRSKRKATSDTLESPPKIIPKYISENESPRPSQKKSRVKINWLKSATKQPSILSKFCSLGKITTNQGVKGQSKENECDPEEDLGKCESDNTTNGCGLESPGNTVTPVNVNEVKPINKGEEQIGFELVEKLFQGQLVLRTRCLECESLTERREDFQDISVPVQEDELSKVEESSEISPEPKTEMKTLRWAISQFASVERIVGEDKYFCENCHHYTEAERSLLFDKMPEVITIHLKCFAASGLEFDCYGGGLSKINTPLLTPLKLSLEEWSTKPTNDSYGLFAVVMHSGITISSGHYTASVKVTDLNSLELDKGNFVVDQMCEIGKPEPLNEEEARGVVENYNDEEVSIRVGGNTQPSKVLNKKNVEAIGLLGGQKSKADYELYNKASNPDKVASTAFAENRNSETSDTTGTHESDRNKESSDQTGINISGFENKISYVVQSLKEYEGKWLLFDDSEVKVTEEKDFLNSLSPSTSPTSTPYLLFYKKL
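1 nM enzyme complex + cpd, 15 min RT; start with Ub-Rho 150nM final; kinetic fluorescence ex 480/em 540, 6 reads q60 s. Buffer 50mM HEPES pH 7.8, 0.5mM EDTA, 0.1 mg/ml BSA, 1mM TCEP, 0.01% Tween-20.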
USP2a block = inhibitors of human ubiquitin-specific protease USP2a | O75604 | USP2 core, Ub-CHOP2 coupled fluorogenic reporter, 485/531 | Potency, µM (titrated, usually from 38.3 µM), hits mostly inhibitors | 0.01% of 330,000 active | AID 463254
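USP2 core (10nM final) preincubated 30min RT with compound in 20mM Tris-HCl pH 8.0, 2mM CaCl2, 2mM beta-mercaptoethanol, 0.05% CHAPS; 25nM Ub-CHOP2 plus 25nM reporter substrate added, fluorescence (Ex485/Em531) read after 60min.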
IL1B secr inh = inflammasome signaling inhibition, IL-1 beta readout; THP-1 LPS/ATP IL-1B secretion, AlphaLISA, 16 h; hits give low values; activity change, % at 57.5 µM; 4.7% of 360,000 active; in the data active = activity change below about -50%; inconclusive = mostly about -30% to -49%
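THP-1 cells pretreated 1 hr with compounds (up to 57.5 uM final), then stimulated with LPS (250 ng/mL final) plus ATP (1.25 mM final); secreted IL-1B measured by AlphaLISA after 16 hr, decreased signal indicating inhibition.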
S2 tox = reduces viability in counter-screen for ATXN expression inhibitors; Potency, µM (titrated, usually from 56.7 µM), most hits filed as cytotoxic; S2 cells (HEK-293 line with an ATXN2-luciferase reporter) viability, CellTiter-Fluor protease fluorescence, 24 h; 0.49% of 400,000 active; also: nearly all actives have a fitted effect of over 40% in size
Hits are given with their value. Unless noted, calls follow the shape of the dose curve; as a rule, active = well fitted curve in the direction sought with a large enough effect; inconclusive = small, poorly fitted or top-dose-only effect, or another doubt; inactive = no such curve, though single readings can be large; an effect the other way counts as inactive or inconclusive.

`Cc1cccc(OCCC(=O)Nc2ccc(C)c(S(=O)(=O)N3CCCCC3)c2)c1` gave ATXN2 expr inh inconclusive, USP1 inh inactive, USP2a block inactive, IL1B secr inh -72 and S2 tox inconclusive.
`Cc1[nH]c2ccc(C(=O)OC(C)C(=O)N(C)c3ccccc3)cc2c1C` (centres undefined) gave ATXN2 expr inh inactive, USP1 inh inactive, USP2a block inactive, IL1B secr inh inactive and S2 tox inactive.
For CCN1C(=O)CSC1=Nc1ccc(OC)cc1 the results were ATXN2 expr inh inactive, USP1 inh inactive, USP2a block inactive, IL1B secr inh inactive and S2 tox inactive.
`COCc1ccc(CN2CCOc3ccc(C4=Cc5ccccc5C4)cc3C2)o1` gave S2 tox inactive.
Clc1ccc(Nc2ncnc3c2cnn3-c2ccccc2)cc1 was read as ATXN2 expr inh inactive, USP1 inh inconclusive, USP2a block inactive, IL1B secr inh -53.2 and S2 tox inconclusive.
Screening CC(C)n1c(O)c(N=NC(=O)C2COc3ccccc3O2)c2ccccc21 (centres undefined) returned ATXN2 expr inh inactive, USP1 inh inactive, USP2a block inactive, IL1B secr inh -88.8 and S2 tox inactive.
`Cc1c(Cl)cccc1-n1nnc(-c2nc(-c3ccc4c(c3)OCO4)no2)c1C` gave USP1 inh inactive.
`CCC(C)NS(=O)(=O)c1ccc(NC(=O)C(Sc2ccccc2)c2ccccc2)cc1` (centres undefined) gave ATXN2 expr inh inconclusive, USP1 inh inactive, USP2a block inactive, IL1B secr inh -54 and S2 tox inconclusive.
CCN(CC)C(=O)C1=C(C)N(Cc2ccc(C(C)(C)C)cc2)C(=O)C(CC(=O)NCCCN(C)C)C1 (centres undefined) was read as ATXN2 expr inh inactive, USP1 inh inactive, IL1B secr inh inactive and S2 tox inactive.
Cc1ccc2nc(CN3CCN(S(=O)(=O)c4ccc(F)cc4)CC3)oc2c1 was read as ATXN2 expr inh inactive, USP1 inh inactive and S2 tox inactive.
CCC(C)c1ccc(NC(=O)NCCN2CCCCC2)cc1 (centres undefined) was read as ATXN2 expr inh inactive, USP1 inh inactive, USP2a block inactive, IL1B secr inh -52 and S2 tox inactive.
`CC(=O)c1ccc(N2C(=O)Nc3ccccc3S2(=O)=O)cc1` gave ATXN2 expr inh inactive, USP1 inh inactive and S2 tox inactive.
Screening Cc1nc2scc(C)n2c(=O)c1S(=O)(=O)NCC1CCN(Cc2ccc(F)cc2)CC1 returned ATXN2 expr inh inactive, USP1 inh inactive, USP2a block inactive, IL1B secr inh inactive and S2 tox inactive.
`O=C(c1ccc(S(=O)(=O)N2CCCCCC2)cc1)N1CCN(c2ccccc2)CC1` gave ATXN2 expr inh inactive, USP1 inh inactive, USP2a block inactive, IL1B secr inh inactive and S2 tox inactive.
For CCCCCCOC(=O)NC(=N)c1ccc(NCc2nc3cc(C(=O)N(CCC(=O)OCC)c4ccccn4)ccc3n2C)cc1 the results were ATXN2 expr inh 31.6µM and S2 tox 31.6µM.
O=C(CSc1nc(-c2cccc(F)c2)[nH]c1-c1ccccc1)Nc1ccc2c(c1)OCCO2 was read as ATXN2 expr inh inconclusive, USP1 inh inactive and S2 tox inconclusive.
Cn1ncc2c1NC(c1ccc(F)cc1)SCC2=O (centres undefined) was read as USP1 inh inactive, IL1B secr inh inactive and S2 tox inactive.
Screening O=C(Nc1ccc2c(c1)OCCO2)c1ccc(Br)s1 returned ATXN2 expr inh inactive, USP1 inh inactive, USP2a block inactive, IL1B secr inh -76.5 and S2 tox inactive.
Screening COc1cc(-c2c(OC)cccc2OC)cc2c1OCCN(C(=O)CCC(=O)c1ccc(F)cc1)C2 returned S2 tox inactive.
CCN1CCN(CCNC(=O)CCc2c(C)c3c(C)nn(-c4ccccc4)c3n(C)c2=O)CC1 was read as ATXN2 expr inh inactive, USP1 inh inactive, USP2a block inactive, IL1B secr inh -61 and S2 tox inconclusive.
Screening COc1cccc(OC)c1CN1CCC2(CCC(CNC(=O)c3ccn(C)n3)O2)CC1 (centres undefined) returned S2 tox inactive.
For Cc1ccc(S(=O)(=O)/N=C(\N)Nc2nc(C)c3cc(C)c(C)cc3n2)cc1 the results were ATXN2 expr inh inactive, USP1 inh inactive, USP2a block inactive, IL1B secr inh inactive and S2 tox inactive.
COc1c(Cl)cc(C(=O)Nc2cc(-c3nc4ccccc4[nH]3)ccc2C)cc1Cl was read as ATXN2 expr inh inconclusive, USP1 inh inactive and S2 tox 10µM.
CCOC(=O)Cc1ccc(NC(=O)c2ccc(C(C)(C)C)cc2)cc1 was read as ATXN2 expr inh 2.8µM, USP1 inh inactive, USP2a block inactive, IL1B secr inh -56 and S2 tox inconclusive.
`CCOC(=O)C[C@@H]1OC[C@H](Cc2ccccc2)N1S(=O)(=O)c1ccc(C)cc1` gave IL1B secr inh inactive.
Screening Clc1ccc2c(c1)-c1ccccc1C1=NCCN12 returned USP1 inh inactive, IL1B secr inh -103 and S2 tox inconclusive.
C[C@H]1CN(CCc2ccccc2)C(=O)[C@@H]1CC(=O)Nc1ccc(Br)cc1 was read as ATXN2 expr inh inactive, USP1 inh inactive, IL1B secr inh inactive and S2 tox inactive.
Screening Cn1nc(C(F)(F)F)c2cc(NC(=O)OCc3ccc(F)cc3)sc21 returned ATXN2 expr inh inactive, USP1 inh inactive, USP2a block inactive, IL1B secr inh -87 and S2 tox inactive.
For Cc1[nH][nH]c(=O)c1C(c1c(C)[nH][nH]c1=O)c1cn(Cc2ccc(F)cc2)c2ccccc12 the results were ATXN2 expr inh inactive, USP1 inh inconclusive, USP2a block inactive, IL1B secr inh -101 and S2 tox inactive.
Screening Cc1[nH]n(-c2ccccc2)c(=O)c1/C=N/Nc1nncc(-c2ccccc2)n1 returned ATXN2 expr inh 2.8µM, USP1 inh inactive, USP2a block inactive, IL1B secr inh inactive and S2 tox inactive.
`CCNC(=O)Nc1ccc(Oc2ncnc(N)c2C=NOC)cc1Cl` gave ATXN2 expr inh inactive.
For O=C(NCc1ccc(F)cc1)c1ccc(CSCc2cccc(Cl)c2)o1 the results were ATXN2 expr inh inconclusive, USP1 inh inactive and S2 tox inconclusive.
